The list is not random: actives were taken first. Their share in the collection is about 11%.
G9a inh: blocks human histone lysine methyltransferase G9a; G9a H3K9 monomethylation, AlphaScreen, 2 h; AID 504332; Potency, µM (doses to about 102 µM), for inactives: top-dose activity, negative = inhibition, hits mostly inhibitors; hit rate 8.8% among 350,000; Q96KQ7; also: % is scaled to controls: 0 for no effect and ±100 for the full control effect; nearly all actives have a fitted effect of over 75% in size
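Compounds were preincubated with 20 nM G9a for 15 min, after which biotinylated H3K9 peptide (500 nM) and SAM (20 uM) started a 2 h room-temperature reaction. Monomethylated product was quantified by antibody-based AlphaScreen chemiluminescence.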
L3MBTL1 block: blocks human L3MBTL1 | AlphaScreen L3MBTL1–H3K9me1 peptide binding | Potency, µM (highest dose often 57.1 µM), without a hit: at the top dose activity, negative = inhibition, actives largely listed as inhibitors | hit rate 0.66% among 230,000 | AID 485360; also: % is scaled to controls: 0 for no effect and ±100 for the full control effect; nearly all actives have a fitted effect of over 60% in size
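Displacement of a biotinylated histone H3(1-15) peptide monomethylated at Lys9 (75 nM) from L3MBTL1 (50 nM) was measured by AlphaScreen after a 30 min room-temperature compound incubation; cefsulodin titration served as intraplate control.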
BAZ2B inh: blocks human BAZ2B; Q9UIF8; AlphaScreen BAZ2B-H3K14Ac peptide displacement; Potency, µM (top dose mostly 114 µM), for the others: at the top dose activity change, negative = inhibition, hits mostly inhibitors; hit rate 4.4% among 360,000; AID 504333; also: % is scaled to controls: 0 for no effect and ±100 for the full control effect; nearly all actives have a fitted effect of over 60% in size
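Complex of BAZ2B and biotin-H3K14Ac (50 nM apiece) forms over 30 min at RT, then faces library compounds up to 110 uM for another 30 min; AlphaScreen beads added, 20 min dark incubation, luminescence read.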
HP1b chromo inh: HP1-beta chromodomain-methylated histone interaction inhibition | Potency, µM (series often up to 114 µM), without a hit: at the top dose activity change, negative = inhibition, usual class: inhibitors | AlphaScreen HP1-beta / biotin-H3K9me3 peptide binding | hit rate 0.56% among 390,000 | P83916; also: nearly all actives have a fitted effect of over 70% in size
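Compound inhibition of the preformed complex between 50 nM HP1-beta and 50 nM biotinylated H3K9me3 peptide was read by AlphaScreen. Buffer was PBS pH 7.4 with 0.01% Tween-20. Incubations ran 30 min at room temperature, with 10 ug/mL donor/acceptor beads.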
JMJD2A Tudor: blocks the human JMJD2A Tudor domain; O75164; AlphaScreen JMJD2A-Tudor / H3K4me3 peptide binding; Potency, µM (top dose mostly 114 µM), for the others: at the top dose activity change, negative = inhibition, hits mostly inhibitors; hit rate 4.4% among 390,000; AID 504339; also: % is scaled to controls: 0 for no effect and ±100 for the full control effect; nearly all actives have a fitted effect of over 50% in size
* hit, by the source's call; ? = inconclusive; nt = no result given; ! = not active in a repeat; [ ] = dose if it differs, or a comment. Calls follow the shape of the dose curve; as a rule, active = well fitted inhibition curve with a large enough effect; inconclusive = small, poorly fitted or top-dose-only effect; inactive = no such curve, though single readings can be large or run the other way. Potency is read from the fitted curve at half-maximal effect.

SMILES | G9a inh | L3MBTL1 block | BAZ2B inh | HP1b chromo inh | JMJD2A Tudor
O=C(O)c1ccc(-c2cccc(Cl)c2)o1 | nt | nt | nt | 10% | -24%
O=C1C(=O)N(CC2CCCO2)C(c2ccccc2[N+](=O)[O-])/C1=C(/O)c1ccccc1 (stereo unspecified) | 32µM* | 10% | ? | 14% | -31%
CCN(CC)c1ccc(SS(=O)(=O)O)cc1 | 5µM* | ? | ? | -22% | 56µM*
COc1ccc(CN=C2NN=C(c3cccc(OC)c3)CS2)cc1 | ? | ? | ? | 2% | -31%
CCOC(=O)Cn1nc(-c2ccccc2)nc1-c1ccccc1 | 28%[59 µM] | 1% | 6% | 73% | 5.6µM*
COc1ccc2nc(SCCC(=O)O)cc(C)c2c1 | -27% | -2% | -11% | -10% | -16%
O=C(c1ccco1)N1CCN(Cc2nc3cc(Cl)ccc3c(=O)[nH]2)CC1 | 6% | 14% | -2% | 30% | 14µM*
CO[C@@]1(NC(=O)Cc2cccs2)C(=O)N2C(C(=O)O)=C(COC(N)=O)CS[C@@H]21 | ? | ? | 50µM* | 14% | 56µM*
CCc1cccc(NC(=O)Cn2c(C(=O)OC)cc3sc(Cl)cc32)c1 | -1%[59 µM] | nt | 4% | 18% | -14%
Cc1nc2ccc(NC(=O)c3cc([N+](=O)[O-])cc([N+](=O)[O-])c3Cl)cc2s1 | 6.3µM* | -9% | ? | ? | 56µM*
CCOc1ccc(Cn2c(CNS(=O)(=O)c3ccc(C(C)(C)C)cc3)nc3cccnc32)cc1 | 4%[59 µM] | nt | -13% | 28%[57 µM] | -16%
O=C1CCCN1CCC1CCN(C2CC(=O)N(c3ccc(Cl)cc3)C2=O)CC1 (stereo unspecified) | 11µM* | nt | -7% | 29% | -19%
COc1cccc(-c2nc(CS(=O)(=O)CC(=O)Nc3c(C)cc(C)cc3C)c(C)o2)c1 | -18%[59 µM] | nt | ? | 25% | -12%
O=C1CCc2nc3ccccc3c(=O)n2N1 | -50%[12.7 µM] | 22% | 56µM* | 27% | ?
COc1ccc2c(C)c(CCC(=O)NCc3cccc(Cl)c3)c(=O)oc2c1 | -1%[59 µM] | nt | -14% | 27% | -9%
O=C(NCCCN1CCOCC1)C(=O)N/N=C/c1ccccc1Cl | nt | 52% | 0% | 29% | -13%
COc1cccc(NS(=O)(=O)c2ccc3[nH]cc(C(=O)N(C)C4CCCCC4)c(=O)c3c2)c1 | ? | nt | -9% | -2% | -25%
COc1ccccc1NC(=O)Nc1nn(C)c2cccc(N(C)C)c12 | 14µM* | nt | ? | ? | ?
CC1CCN(C(=O)CN2C(=O)NC3(CCCc4ccccc43)C2=O)CC1 (stereo unspecified) | ? | 2% | 19% | 32% | -4%
COC(=O)c1scc(-c2ccc(C)cc2)c1S(=O)(=O)N1CCN(c2ccccc2F)CC1 | -8%[59 µM] | nt | ? | -17% | 2%
COc1ccc(OCc2ccc(-c3nc(C#N)c(N4CCC(C(N)=O)CC4)o3)o2)cc1 | -7%[59 µM] | nt | ? | 14% | ?
COc1cccc(CCN2CCC(CNS(=O)(=O)c3cc(-c4cc(C)no4)ccc3C)CC2)c1 | 71µM* | nt | ? | -9%[57 µM] | -35%
Nc1nnnn1/N=C\c1ccc(Cl)c([N+](=O)[O-])c1 | 40%[0.0925 µM] | 5% | 3% | 58% | -15%
Cc1sc(NC(=O)C2=COCCO2)nc1-c1ccc(F)cc1 | 79µM* | -4% | -7% | -7% | -8%
Cc1ccc(C)c2c1cc(C)c1nnc(SCC(=O)c3cccs3)n12 | 13µM* | 5% | 1% | 23% | ?
SMILES | G9a inh | L3MBTL1 block | BAZ2B inh | HP1b chromo inh | JMJD2A Tudor
COc1ccc(CNC(=O)c2ccc(N3CCCC3)c(NC(=O)NCc3ccc(F)cc3)c2)cc1 | ? | nt | -24% | 3% | ?
Cc1cc(OCCCn2c(CCNC(=O)C3CCCCC3)nc3ccccc32)ccc1Cl | -34%[59 µM] | nt | -4% | 35% | -14%
Cc1oc(C)c2c(=O)cc(-c3ccc4c(c3)OCO4)cc(OC(=O)c3ccccc3Cl)c12 | ? | nt | 45µM* | -4% | 63µM*
Cc1ccc2c(=O)cc(C(=O)NCc3ccccc3)oc2c1 | -15%[59 µM] | nt | -25% | 4% | -17%
O=C(CN1CCCCCC1)Nc1ccc(F)c(F)c1 | 32µM* | -6% | 50µM* | ? | 8.9µM*
Cc1nc2c(C(=O)NCCC(C)C)c[nH]n2c(=O)c1Cl | ? | -1% | -3% | 21% | -13%
O=C(CN1CCN(Cc2ccccc2)CC1)N/N=C/c1ccco1 | 9% | -7% | 12% | 51% | -2%
COc1cc(/C=C2\SC(=S)N(NS(=O)(=O)c3ccccc3)C2=O)ccc1O | 40µM* | -4% | ? | ? | ?
O=C(Nc1ccc(F)cc1)c1ccc2c(c1)NC(=O)c1ccccc1S2 | -28%[59 µM] | nt | -1% | 36% | -3%
CC(=O)N1CC[n+]2c(-c3ccc(Cl)cc3Cl)csc21 | 13µM* | -3% | ? | 28% | -32%
Cc1c(Cc2ccc3c(c2)OCO3)sc(NC(=O)C2CC2)c1C(N)=O | 3.5µM* | nt | -33% | -23% | ?
CCc1ccc(-c2nc(CN3CCCC(C(=O)N4CCN(c5cc(Cl)ccc5C)CC4)C3)c(C)o2)cc1 (stereo unspecified) | 8.9µM* | nt | 10µM* | -20% | ?
CCN(CC)C(=O)C1CCCN(Cc2sccc2C)C1 (stereo unspecified) | 32µM* | nt | 28µM* | ? | 3.5µM*
COc1ccc(OC)c2sc(N(CCCN(C)C)C(=O)CCS(=O)(=O)c3ccccc3)nc12 | 20µM* | -11% | -27% | 10% | -26%
Cc1nn(S(=O)(=O)c2ccc(F)cc2)c(C)c1S(=O)(=O)N1CCCCC1 | 22%[0.501 µM] | nt | -2% | 51% | -27%
Cc1cc(S(=O)(=O)N2CCN(CC(=O)N(C)Cc3ccccc3)CC2)ccc1Br | 56µM* | 4% | -7% | 23% | -11%
COc1cccc(Cn2cnc3c(NS(=O)(=O)c4ccc(Cl)cc4Cl)c(C)c(C)cc32)c1 | nt | -2% | -5% | 24% | -30%
CCN(CC)S(=O)(=O)c1cc(NC(=O)CN2C(=O)NC3(CCCc4ccccc43)C2=O)ccc1C (stereo unspecified) | 50µM* | -2% | -6% | 4% | -22%
O=C1C2CCC(C2)[C@@H]2CCCCN12 (stereo partly specified) | 29%[135 µM] | nt | nt | nt | nt
CCn1c(-c2ccc(N(C)C)cc2)nc2ccccc21 | 79µM* | -8% | 50µM* | 11% | -31%
CN(C)CC[C@@H](c1ccc(Br)cc1)c1ccccn1 | 16µM*! | nt | nt | 28% | -7%

Screening results (PubChem)
